Structures are written as SMILES. The source made the active and inactive calls. How the source made its calls: active means hit-call score of the fitted dose curve at least 0.9, where 1 is the maximum; inactive means score below 0.9.

What all share (details): mRNA level, 48 h; actives raise or lower the signal
Read-out in experiment [1]: ABC Transporter (ABCC3), ABCC3 (gene 8714)
The experiment is described as follows: LTEA_HepaRG_ABCC3: Life Technologies and Expression Analysis (LTEA) Assay for ABC Transporter (ABCC3) using HepaRG (AID 2283462). The gist of the method: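 Transcript level by TaqMan qRT-PCR, normalised to three housekeeping genes, fitted in both directions relative to vehicle. Chemicals tested in duplicate at eight half-log concentrations up to 100 uM for 48 h on HepaRG cells (0.5% DMSO).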

Read-out in experiment [2]: ABC Transporter (ABCB11), ABCB11 (gene 8647)
In words: LTEA_HepaRG_ABCB11: Life Technologies and Expression Analysis (LTEA) Assay for ABC Transporter (ABCB11) using HepaRG (AID 2283463). The gist of the method:
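ABCB11 transcript levels are read by Fluidigm TaqMan qRT-PCR after 48 h chemical treatment of human HepaRG cells. Concentrations span 100 uM downward in half-log steps with 0.5% DMSO; gain or loss is fitted against DMSO controls.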

Read-out in experiment [3]: ABC Transporter (ABCC2), ABCC2 (gene 1244)
The experiment is described as follows: LTEA_HepaRG_ABCC2: Life Technologies and Expression Analysis (LTEA) Assay for ABC Transporter (ABCC2) using HepaRG (AID 2283464). The gist of the method: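 Endpoint is ABCC2 transcript level from qRT-PCR, normalized to three housekeeping genes and fitted bidirectionally relative to DMSO. Human HepaRG cells received test chemical for 48 h at up to 100 uM (8 points, half-log steps, 0.5% DMSO), duplicate wells.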

Read-out in experiment [4]: Broad substrate specificity ATP-binding cassette transporter ABCG2 (Homo sapiens) (UniProt Q9UNQ0)
The experiment is described as follows: LTEA_HepaRG_ABCG2: Life Technologies and Expression Analysis (LTEA) Assay for ABC Transporter (ABCG2) using HepaRG (AID 2283465). Summed up: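 Read-out is ABCG2 mRNA induction or loss quantified by qRT-PCR after 48 h chemical treatment of human HepaRG cells, normalized to three housekeeping genes. Concentrations reached 100 uM top in half-log steps; fitting was bidirectional against 0.5% DMSO.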

Read-out in experiment [5]: ATP-citrate lyase (ACLY), ACLY (gene 47)
In words: LTEA_HepaRG_ACLY: Life Technologies and Expression Analysis (LTEA) Assay for ATP-citrate lyase (ACLY) using HepaRG (AID 2283466). Summed up:
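HepaRG, 48 h exposure, 8-pt half-log dilutions (top 100 uM), 0.5% DMSO. Readout: ACLY mRNA, TaqMan qRT-PCR, housekeeping-normalized (ACTB/GAPDH/POLR2A). Bidirectional curve fit vs DMSO.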

Read-out in experiment [6]: Peroxisomal acyl-coenzyme A oxidase 1 (ACOX1) gene, ACOX1 (gene 51)
In words: LTEA_HepaRG_ACOX1: Life Technologies and Expression Analysis (LTEA) Assay for Peroxisomal acyl-coenzyme A oxidase 1 (ACOX1) gene using HepaRG (AID 2283467). Summed up:
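Measured by qRT-PCR against three housekeeping genes: ACOX1 transcript change in human HepaRG cells after 48 h dosing. Concentrations ran up to 100 uM in half-log steps. Curves were fitted bidirectionally relative to 0.5% DMSO.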

Read-out in experiment [7]: Alkaline Phosphatase, Placental (ALPP) gene, ALPP (gene 250)
In words: LTEA_HepaRG_ALPP: Life Technologies and Expression Analysis (LTEA) Assay for Alkaline Phosphatase, Placental (ALPP) gene using HepaRG (AID 2283468).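 On AC50: differentiated human HepaRG liver cells in serum-free induction medium.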 Summed up:
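ALPP transcript level, measured by qRT-PCR and normalized to three housekeeping genes (ACTB, GAPDH, POLR2A), after 48 h dosing of differentiated HepaRG in serum-free induction medium. Top concentration 100 uM with half-log dilutions (8 points, 0.5% DMSO, duplicates); bidirectional fitting relative to DMSO.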

Read-out in experiment [8]: Bcl-2 (BAX) gene, BAX (gene 581)
The experiment is described as follows: LTEA_HepaRG_BAX: Life Technologies and Expression Analysis (LTEA) Assay for Bcl-2 (BAX) gene using HepaRG (AID 2283470). Summed up: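 Concentration-response endpoint fitted in both directions relative to 0.5% DMSO vehicle. Human HepaRG cultures receive test chemicals for 48 h at up to 100 uM; BAX mRNA is quantified by qRT-PCR against housekeeping genes.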

Read-out in experiment [9]: adenosine kinase (ADK) gene, ADK (gene 132)
The experiment is described as follows: LTEA_HepaRG_ADK: Life Technologies and Expression Analysis (LTEA) Assay for adenosine kinase (ADK) gene using HepaRG (AID 2283471). The gist of the method:
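Differentiated HepaRG cells dosed 48 h in serum-free induction medium, 0.5% DMSO vehicle, eight half-log concentrations from 100 uM, in duplicate. ADK mRNA by TaqMan qRT-PCR normalised to ACTB, GAPDH, POLR2A; bidirectional fit versus DMSO.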

Read-out in experiment [10]: Alpha-fetoprotein (AFP) gene, AFP (gene 174)
In words: LTEA_HepaRG_AFP: Life Technologies and Expression Analysis (LTEA) Assay for Alpha-fetoprotein (AFP) gene using HepaRG (AID 2283472). Summed up: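 After a 48 h plating period, cells are moved to serum-free induction medium and dosed in duplicate (100 uM maximum, half-log dilutions, 0.5% DMSO) for another 48 h. Total RNA goes to TaqMan qRT-PCR; AFP signal is housekeeping-normalized.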

Read-out in a further experiment: BCL2L11 (gene 10018)
In words: LTEA_HepaRG_BCL2L11: Life Technologies and Expression Analysis (LTEA) Assay for Bcl-2 (BCL2L11) gene using HepaRG (AID 2283473). The gist of the method: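 BCL2L11 transcript levels are measured by Fluidigm qRT-PCR, normalized to three housekeeping genes. HepaRG cultures were plated 48 h, then treated 48 h with test chemical (top 100 uM, half-log, 0.5% DMSO vehicle); curves were fitted bidirectionally against DMSO.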

Read-out in experiment [11]: Apolipoprotein A-V (APOA5) gene, APOA5 (gene 116519)
The experiment is described as follows: LTEA_HepaRG_APOA5: Life Technologies and Expression Analysis (LTEA) Assay for Apolipoprotein A-V (APOA5) gene using HepaRG (AID 2283474). Summed up: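 APOA5 transcript levels were quantified by qRT-PCR, normalized to three housekeeping genes, after 48 h chemical treatment of HepaRG cells (8 points, 100 uM maximum, half-log steps, 0.5% DMSO). Curves fitted in both directions against vehicle.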

Read-out in experiment [12]: Apoptosis regulator Bcl-2 (Homo sapiens) (UniProt P10415)
The experiment is described as follows: LTEA_HepaRG_BCL2: Life Technologies and Expression Analysis (LTEA) Assay for Bcl-2 gene using HepaRG (AID 2283475). The gist of the method: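 Expression change of BCL2 mRNA in HepaRG after 48 h dosing, quantified by TaqMan qRT-PCR against three endogenous controls. Concentration-response used eight points up to 100 uM, vehicle 0.5% DMSO.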

Read-out in experiment [13]: Bcl-2 (BID) gene, BID (gene 637)
The experiment is described as follows: LTEA_HepaRG_BID: Life Technologies and Expression Analysis (LTEA) Assay for Bcl-2 (BID) gene using HepaRG (AID 2283476). The gist of the method: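 Gain or loss of BID expression is fitted relative to 0.5% DMSO vehicle. Human HepaRG liver cells received a 48 h chemical exposure over an eight-point concentration range.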

Read-out in the next experiment: Caspase-3 (Homo sapiens) (UniProt P42574)
In words: LTEA_HepaRG_CASP3: Life Technologies and Expression Analysis (LTEA) Assay for cysteine-aspartic acid protease (CASP3) using HepaRG (AID 2283477). Summed up:
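Expression of CASP3 was quantified by TaqMan qRT-PCR against three housekeeping genes (ACTB, GAPDH, POLR2A), bidirectionally versus 0.5% DMSO. HepaRG cultures received compounds in duplicate, top 100 uM with half-log steps, for 48 h in serum-free induction medium.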

Read-out in experiment [14]: Cytochrome P450 (CYP24A1), CYP24A1 (gene 1591)
The experiment is described as follows: LTEA_HepaRG_CYP24A1: Life Technologies and Expression Analysis (LTEA) Assay for Cytochrome P450 (CYP24A1) using HepaRG (AID 2283478). The gist of the method: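 mRNA of CYP24A1 quantified by TaqMan qRT-PCR (ACTB/GAPDH/POLR2A normalization) after 48 h chemical exposure of HepaRG cells, top concentration 100 uM, half-log steps, 0.5% DMSO vehicle, duplicates. Curves fitted bidirectionally against DMSO baseline.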

Read-out in experiment [15]: Cytochrome P450 (CYP1A2), CYP1A2 (gene 1544)
In words: LTEA_HepaRG_CYP1A2: Life Technologies and Expression Analysis (LTEA) Assay for Cytochrome P450 (CYP1A2) using HepaRG (AID 2283479). Summed up:
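CYP1A2 transcript measured by TaqMan qRT-PCR against three housekeeping genes after 48-hour chemical exposure of HepaRG cells. Eight-point half-log series topping at 100 uM in 0.5% DMSO, duplicates; gain or loss fitted relative to vehicle.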

Read-out in experiment [16]: cysteine-aspartic acid protease (CASP8), CASP8 (gene 841)
The experiment is described as follows: LTEA_HepaRG_CASP8: Life Technologies and Expression Analysis (LTEA) Assay for cysteine-aspartic acid protease (CASP8) using HepaRG (AID 2283480). Summed up: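 HepaRG, 48 h exposure, duplicate wells; 8 conc, half-log from 100 uM, 0.5% DMSO. Serum-free induction medium. CASP8 mRNA by TaqMan qRT-PCR, norm. ACTB/GAPDH/POLR2A; gain/loss fitted vs DMSO.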

Read-out in experiment [17]: Cytochrome P450 (CYP2B6), CYP2B6 (gene 1555)
The experiment is described as follows: LTEA_HepaRG_CYP2B6: Life Technologies and Expression Analysis (LTEA) Assay for Cytochrome P450 (CYP2B6) using HepaRG (AID 2283481). Summed up: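 CYP2B6 transcript level quantified by qRT-PCR against three housekeeping genes, fitted bidirectionally relative to DMSO. HepaRG cultures received chemicals for 48 h, 8-point half-log series from 100 uM in 0.5% DMSO, duplicate wells, serum-free induction medium.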

Read-out in experiment [18]: Bcl-2 (BAD) gene, BAD (gene 572)
The experiment is described as follows: LTEA_HepaRG_BAD: Life Technologies and Expression Analysis (LTEA) Assay for Bcl-2 (BAD) gene using HepaRG (AID 2283469). The gist of the method: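 BAD transcript change, measured by qRT-PCR against three housekeeping genes and fitted in both directions relative to 0.5% DMSO, after 48 h chemical treatment of human HepaRG liver cells at concentrations up to 100 uM.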

Sequence of Broad substrate specificity ATP-binding cassette transporter ABCG2 (Homo sapiens) (Q9UNQ0 whole entry, looked up): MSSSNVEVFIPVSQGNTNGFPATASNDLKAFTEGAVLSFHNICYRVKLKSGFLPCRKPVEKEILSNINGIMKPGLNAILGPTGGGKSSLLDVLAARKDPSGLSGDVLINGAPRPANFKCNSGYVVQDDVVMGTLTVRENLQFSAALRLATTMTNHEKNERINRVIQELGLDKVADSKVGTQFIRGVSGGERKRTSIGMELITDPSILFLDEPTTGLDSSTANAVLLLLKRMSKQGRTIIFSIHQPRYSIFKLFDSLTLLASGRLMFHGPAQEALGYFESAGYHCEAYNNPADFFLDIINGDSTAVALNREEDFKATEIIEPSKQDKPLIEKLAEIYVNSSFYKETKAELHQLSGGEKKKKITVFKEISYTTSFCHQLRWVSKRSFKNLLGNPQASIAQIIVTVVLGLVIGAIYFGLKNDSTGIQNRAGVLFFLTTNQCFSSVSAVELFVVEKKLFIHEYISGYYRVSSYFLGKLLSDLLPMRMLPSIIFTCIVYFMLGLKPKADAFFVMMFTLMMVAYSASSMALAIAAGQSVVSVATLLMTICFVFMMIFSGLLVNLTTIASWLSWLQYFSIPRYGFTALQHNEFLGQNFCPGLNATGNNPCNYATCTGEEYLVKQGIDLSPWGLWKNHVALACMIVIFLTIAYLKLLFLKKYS
Sequence of Apoptosis regulator Bcl-2 (Homo sapiens) (P10415 whole entry, looked up): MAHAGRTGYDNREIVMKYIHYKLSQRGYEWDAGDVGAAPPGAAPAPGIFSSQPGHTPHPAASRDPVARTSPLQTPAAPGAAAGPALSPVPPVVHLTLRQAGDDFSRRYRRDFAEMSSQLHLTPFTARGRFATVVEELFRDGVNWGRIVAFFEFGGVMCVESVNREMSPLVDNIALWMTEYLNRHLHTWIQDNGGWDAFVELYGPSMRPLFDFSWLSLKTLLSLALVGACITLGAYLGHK
Sequence of Caspase-3 (Homo sapiens) (P42574 whole entry, looked up): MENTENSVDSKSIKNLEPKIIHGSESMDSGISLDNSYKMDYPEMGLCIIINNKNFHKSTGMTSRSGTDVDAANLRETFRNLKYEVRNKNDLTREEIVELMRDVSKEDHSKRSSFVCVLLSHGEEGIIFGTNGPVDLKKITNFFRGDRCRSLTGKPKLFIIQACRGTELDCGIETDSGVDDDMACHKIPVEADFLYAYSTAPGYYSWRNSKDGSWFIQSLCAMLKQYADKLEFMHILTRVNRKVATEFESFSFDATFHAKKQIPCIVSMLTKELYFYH

`CC(COc1ccc(Oc2ccccc2)cc1)Oc1ccccn1` (stereo not given): the outcome in [1], in experiment [2], in experiment [5], in experiment [6], in experiment [7] and in [8] was inactive. The result (in [9]; with BCL2L11 (gene 10018); in experiment [11]; in experiment [12]; in experiment [13]; with Caspase-3 (Homo sapiens)) was inactive. Moreover, the outcome in experiment [14] and in experiment [16] was inactive. Besides, the AC50 in experiment [3] was 29.2 µM (active); in [4], 20.6 µM (active); in [10] it was 38.9 µM (active); in [15], 13.1 µM (active); in experiment [17] it was 3.68 µM (active).
In the case of `CCOP(=O)(NC(C)C)Oc1ccc(SC)c(C)c1` (stereo not given), the compound was classed as inactive in experiment [1], in [3], in [4], in [5], in experiment [6] and in experiment [7]. Also, the result (in [8]; in experiment [9]; in the experiment with BCL2L11 (gene 10018); in experiment [11]; in [12]; in [13]) was inactive. The outcome (in the experiment with Caspase-3 (Homo sapiens); in [14]; in experiment [15]) was inactive. Besides, the AC50 in [2] is 5.28 µM (active); in experiment [10] it was 16.5 µM (active); in [17], 22.5 µM (active).
Take `Nc1c(Cl)cc([N+](=O)[O-])cc1Cl`: the call in experiment [1], in experiment [5], in [18], in [8] and in [14] was inactive. The AC50 in [2] was 37.4 µM (active); in experiment [3], 84.2 µM (active); in [4], 80.4 µM (active); in [6], 22.8 µM (active); in [7] it was 50 µM (active); in experiment [9] it was 64.1 µM (active). Moreover, the concentration at half-maximal activity (AC50) in [10] is 39.3 µM (active); with BCL2L11 (gene 10018) it was 50 µM (active); in experiment [11], 68.5 µM (active); in experiment [12], 50 µM (active); with Caspase-3 (Homo sapiens) it was 17.3 µM (active); in experiment [15], 13 µM (active). In addition, the AC50 in experiment [17] is 11.8 µM (active).

Source of the values: PubChem BioAssay (EPA / NIEHS).
